The target in one assay is GPR64. The assay is described as follows: pooled miR-30 sensor sort-seq; sequence = guide strand. Conditions: shRNA.
TTGGTTTACAGTCTGCTTCTTT: the sensor-assay potency score (higher = more potent) stood at 0.449.
Same read-out and setting: under TAGTGTATTGTTTAAAACCAAC stands -1.45; under TTGAATACTGGTTTTTCGCTGG, 0.838.
Same read-out and setting: the result for TAGTCTACTCTCCTGTTCCTAA reads -0.669; that for TAACAATCAACAATGTACCATG, -0.826.
Same read-out and setting: under ATTATCAGTATCTTCTTCCAGG stands -0.212; under TACATGTAGCAACAATAGCAGT, -1.27.
Take TAAAGTAACATCATTGAGGCTT: the sensor-assay potency score (higher = more potent) was 0.0974.
The sequence TAGTGTTGACATTCGCAGGGGC gave a sensor-assay potency score (higher = more potent) of 0.711.
As to TAAGCTTAAAGTAACATCTGGA, the sensor-assay potency score (higher = more potent) is 0.962.
Still for that read-out and setting: the result for TTCTATAATCTGACTACTGGGG reads -0.476.
On the same count and under the same terms, the result for TTGAAGAGCTGGACACTCCTTG reads 0.677.

The target of the next assay is GPRC5B. The assay is described as above. Conditions: shRNA.
ATGAGCATCAGGAGCAGTGTGA had a sensor-assay potency score (higher = more potent) of -1.27.
Same read-out and setting: the result for AAGAGGTACATGGTCATCCAGG reads -1.02; that for TTCGGAGAGCTGCATTGTGTTC, -1.86.
Still for that read-out and setting: under TTGAGCACGACGGCCATCTCAG stands -1.15; under TGCTGCAGCTTGACATTGCCGA, -0.579; under TTGTTCTCCATATAGGCCCGCG, -1.02.
The same measure, in the same setting: the result for ATACACGTTGCTTCTAAACGGA reads -0.0127; that for TTCCACCTCTTGAACTTGCCGC, -0.546; that for TACCATGTCGTAGATGAGGGCC, -0.116.
In turn, TACACGTTGCTTCTAAACGGAG showed a sensor-assay potency score (higher = more potent) of -1.35.
On the same count and under the same terms, under TTGGGAAATCCTGCTGTTCGGA stands -0.702.
Still for that read-out and setting: under TTGAACTTGCCGCACAGAGTGA stands -0.846.

Another assay concerns the target GPRC5C. Described as above. The note with it: shRNA.
Turning to TCGTAAGCTCCTTCGGACGGAA, the sensor-assay potency score (higher = more potent) was -0.916.
Still for that read-out and setting: the result for TGAGGTTGCAGGAATCTCCAGA reads 0.399; that for TCCTTCGGACGGAACTTTGTGC, -0.974; that for TTCTTGCCGTCTTTCGGCGGTG, -1.04.
The sequence AAGACCTGAGAGTTCTTGCCGT had a sensor-assay potency score (higher = more potent) of 0.1.
Still for that read-out and setting: the result for ATGATGGTGAGCACAAACGTGG reads -1.32; that for TCACAGAGGAGCAAGATCCAGG, -0.72; that for ATGGTGAGCACAAACGTGGTGA, -0.43.
Still for that read-out and setting: the result for TTGGTGTCCTGCACAAAGGGGA reads -0.48; that for TGATGTCGTAAGCTCCTTCGGA, -0.537; that for TTCGGACGGAACTTTGTGCATC, -0.913.
On the same count and under the same terms, under TAGTACAGGGGGTTGAGGCCTT stands 0.25.

Source of the values: the OligoGym collection.
Also: reference of the scale not given here.
